Compounds with a hit are over-represented: about 4.8% of the library has one in this group of screens.
ATXN viability: Viability Counterscreen for Primary qHTS for Inhibitors of ATXN expression. S2 cells (HEK-293 line with an ATXN2-luciferase reporter) viability, CellTiter-Fluor protease fluorescence, 24 h. Potency, µM (titrated, usually from 56.7 µM), hits mostly cytotoxic. 400,000 compounds, 0.49% hits; further: potency means the concentration at half of the fitted maximal effect; nearly all actives have a fitted effect of over 40% in size
IL1B secr inh: qHTS for Inhibitors of Inflammasome Signaling: IL-1-beta AlphaLISA Primary Screen. THP-1 LPS/ATP IL-1B secretion, AlphaLISA, 16 h; hits give low values. activity change, % at 57.5 µM. 360,000 compounds, 4.7% hits. AID 743279, 2014; in the data active means activity change below about -50%; inconclusive means mostly about -30% to -49%; further: on the % scale 0 is the no-effect control and ±100 the full control effect
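Secreted IL-1B measured by AlphaLISA bead assay after 16 h compound exposure of THP-1 cells; compounds (final up to 57.5 uM) added 1 h before LPS (250 ng/mL) and ATP (1.25 mM) stimulation; lower signal means less secretion.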
USP2a block: qHTS Assay for Inhibitors of Ubiquitin-specific Protease USP2a Using CHOP2 as the Reporter. USP2 core, Ub-CHOP2 coupled fluorogenic reporter, 485/531. Potency, µM (series often up to 38.3 µM), without a hit: at the top dose activity change, negative = inhibition, usual class: inhibitors. 330,000 compounds, 0.01% hits. Ubiquitin carboxyl-terminal hydrolase 2 (Homo sapiens), O75604;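 further: potency means the concentration at half of the fitted maximal effect; plate controls were DMSO wells for no effect and full inhibition by NEM control for full effect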
Target sequence (O75604 whole entry, looked up): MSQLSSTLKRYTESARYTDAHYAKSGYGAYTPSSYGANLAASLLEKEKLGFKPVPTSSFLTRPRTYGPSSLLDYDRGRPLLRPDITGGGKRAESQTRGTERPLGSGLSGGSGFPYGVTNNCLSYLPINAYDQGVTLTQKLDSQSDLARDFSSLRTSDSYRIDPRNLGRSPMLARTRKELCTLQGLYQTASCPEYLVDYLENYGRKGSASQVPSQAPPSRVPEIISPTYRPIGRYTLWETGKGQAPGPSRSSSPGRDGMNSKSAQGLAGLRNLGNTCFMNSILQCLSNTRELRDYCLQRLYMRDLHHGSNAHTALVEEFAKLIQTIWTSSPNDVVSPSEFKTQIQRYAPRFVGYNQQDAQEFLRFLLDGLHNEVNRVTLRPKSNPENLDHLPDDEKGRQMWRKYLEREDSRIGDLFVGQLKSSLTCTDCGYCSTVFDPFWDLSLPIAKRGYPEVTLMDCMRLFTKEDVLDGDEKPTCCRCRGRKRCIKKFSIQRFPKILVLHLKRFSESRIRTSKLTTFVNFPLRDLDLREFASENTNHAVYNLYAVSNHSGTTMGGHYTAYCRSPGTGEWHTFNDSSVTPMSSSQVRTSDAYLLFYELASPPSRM
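Cell-free coupled assay: 10nM USP2 core preincubated 30min RT with compound in Tris-HCl pH 8.0/CaCl2/CHAPS buffer, then 25nM Ub-CHOP2 and 25nM reporter substrate; fluorescence (Ex 485/Em 531) read after 60min RT, normalized to NEM inhibition, concentration-response curves fitted.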
ATXN2 expr inh: Primary qHTS for Inhibitors of ATXN expression; Potency, µM (series often up to 57 µM), inactives show top-dose activity change, negative = inhibition, actives largely listed as inhibitors; AID 1745845, 2022; 360,000 compounds, 0.72% hits; HEK-293 ATXN2-luciferase reporter, luminescence, 24 h; further: potency means the concentration at half of the fitted maximal effect; on the % scale 0 is the no-effect control and ±100 the full control effect; nearly all actives have a fitted effect of over 55% in size
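qHTS (up to 57 uM final) was run with 24 h compound exposure of reporter cells at 37 °C. Each well was multiplexed: SteadyGlo luminescence measured ATXN2-luciferase expression after a fluorogenic Gly-Phe-AFC viability readout (25 uM final).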
USP1 inh: Inhibitors of USP1/UAF1: Primary Screen. 390,000 compounds, 0.23% hits. Ubiquitin carboxyl-terminal hydrolase 1 (Homo sapiens), O94782. Potency, µM (doses to about 57.1 µM), without a hit: at the top dose activity change, negative = inhibition, usual class: inhibitors. recombinant USP1/UAF1, Ub-Rhodamine cleavage fluorescence; further: potency means the concentration at half of the fitted maximal effect; on the % scale 0 is the no-effect control and ±100 the full control effect; nearly all actives have a fitted effect of over 60% in size
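High-throughput fluorogenic screen: 1nM USP1/UAF1 complex, Ub-Rho substrate 150nM final, 50mM HEPES pH 7.8 with 0.5mM EDTA, 0.1 mg/ml BSA, 1mM TCEP and 0.01% Tween-20.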
* hit, by the source's call; i = inactive; ? = inconclusive; . = no result given. Unless noted, the call rests on the fitted dose curve; in most records, active means well fitted curve in the direction sought with a large enough effect; inconclusive means small, poorly fitted or top-dose-only effect, or another doubt; inactive means no such curve, though single readings can be large; an effect the other way counts as inactive or inconclusive.

SMILES	ATXN viability	IL1B secr inh	USP2a block	ATXN2 expr inh	USP1 inh
O=C1N=c2ccccc2=C1c1sc(=S)n(NC(=O)c2ccccc2)c1O	i	46	0%	34%	-19%
CC(C)c1cc(C(=O)N/N=C/c2c[nH]c3ccccc23)n[nH]1	i	-5	4%	12%	-16%
CCCCN1C(=O)N(C)C2NC(=O)NC21 (stereo not drawn)	i	-26	7%	-3%	-3%
Cc1ccccc1C(=O)Nc1cccc(NC(=O)c2ccc(F)cc2)c1	i	-50*	1%	-4%	-24%
CC(C)CNC(=S)N1CCN(c2nc(-c3ccc(Cl)cc3)cs2)CC1	?	-69*	4%	16µM*	-24%
COc1ccccc1CNc1nc(NCCOc2ccccc2Cl)c2sccc2n1	?	-86*	.	?	.
S=C(NCCN1CCOCC1)N1CCN(c2cccc(Cl)c2)CC1	i	-92*	0%	-18%	2%
O=C(CSc1nnc(CNC(=O)c2ccco2)o1)c1ccc(Cl)cc1	i	-106*	-1%	-5%	-13%
C/C(=N\NC(=O)c1cccc(Br)c1)c1ccccn1	?	-15	0%	?	-22%
Cc1csc(=O)n1CC(=O)OC(C)C(=O)Nc1ccc(N(C)C)cc1 (stereo not drawn)	i	-14	.	0%	-20%
CCOC(=O)Nc1ccc2c(c1)N(C(=O)CN)c1ccccc1CC2	i	-63*	-2%	-14%	-21%
CC1CCc2nc3sc4c(c3c(N)c2C1)CCCC4 (stereo not drawn)	i	.	0%	2%	-10%
CC(C)CC(C(=O)NC1CCCC1)N(Cc1ccc2c(c1)OCO2)C(=O)c1snc(C(N)=O)c1N (stereo not drawn)	i	16	-3%	-13%	-11%
CCN(CC)C(=O)[C@H]1CC(CC(=O)NCC23CC4CC(CC(C4)C2)C3)C(=O)N2CCc3c([nH]c4ccc(OC)cc34)[C@]12C (stereo partly drawn)	?	-55*	-10%	-4%	-12%
COc1ccccc1NC1=C(N2CCCCC2)C(=O)c2ccccc2C1=O	?	?	2%	?	18µM*
CCCN(CCC)c1nc(-c2ccccn2)nc2ccccc12	?	-96*	2%	?	-23%
O=C(CCNc1cccc(F)c1)c1cccc([N+](=O)[O-])c1	i	-86*	-2%	-12%	-16%
CCC1CN(C(=O)NCc2ccc(F)cc2)c2cc(Cl)ccc2O1 (stereo not drawn)	i	-62*	1%	10%	-17%
Cc1ccccc1-c1cc2c(c(OC3CCOC3)c1)OCCN(C(=O)Cn1cccn1)C2 (stereo not drawn)	i	.	.	.	.
CC(C)C(=O)NC(c1ccco1)c1ccc2cccnc2c1O (stereo not drawn)	?	121	2%	?	-14%
Cc1cccc(N/N=C(\C=N\N)C(=O)c2ccc(Br)cc2)c1	.	.	2%	.	.
CC(O)COc1ccc(/C(=N/O)c2ccccc2)cc1 (stereo not drawn)	i	7	-6%	-2%	-9%
Clc1nc(-c2ccccn2)nc2scc(-c3ccccc3)c12	?	-60*	-8%	-17%	-10%
CC(C)CN(C(=O)COC(=O)c1ccc2c(c1)OCO2)c1c(N)n(Cc2ccccc2)c(=O)[nH]c1=O	i	-55*	3%	-18%	2%
CC(=O)Nc1ccc(-c2ccnc3c2CC(C)(C(=O)NCC2CC2)O3)cc1 (stereo not drawn)	i	18	.	14%	.
SMILES	ATXN viability	IL1B secr inh	USP2a block	ATXN2 expr inh	USP1 inh
C(#Cc1ccccc1)C[N+]1(CC#Cc2cccc3ccccc23)CCCC1	i	-62*	5%	?	-20%
O=C1/C(=C/c2ccc(N3CCOCC3)o2)SC(=Nc2ccccc2)N1CCc1c[nH]c2ccccc12	?	-99*	-10%	18µM*	50%
COc1cccc(NC(=O)Nc2ccc3nsnc3c2)c1	?	-56*	-1%	3%	-18%
Cc1cnc(NS(=O)(=O)c2ccc(N)cc2)nc1	i	.	.	-3%	.
CC(C)C(=O)Nc1nnc(S(=O)(=O)N(C)Cc2ccc(F)cc2)s1	.	.	.	.	-11%
COc1ccccc1-c1nnc2sc(COc3ccc(F)cc3)nn12	i	-67*	0%	-5%	-15%
CCc1cccc(CC)c1NC(=O)c1c(C)oc2ccc(O)c(CN3CCCC3)c12	16µM*	.	.	-25%	-26%
NS(=O)(=O)c1cccc(NC(=O)COC(=O)C2(c3cccc(F)c3)CCCC2)c1	i	-53*	2%	-4%	-2%
CC(C)Cc1nc2cc(NS(=O)(=O)N(C)C)cc(C(=O)N3CCOCC3)c2n1C	i	.	.	.	.
Cc1ccc(-c2ccc(/C=C3\SC(N4CCOCC4)=NC3=O)o2)cc1	.	-95*	-1%	-16%	-13%
CCOc1ccc(NC(=O)CN2CCN(Cc3ccccc3)S2(=O)=O)cc1	i	.	.	1%	-8%
Cc1ccccc1N=C1SCC(=O)N1Cc1ccccc1	i	-1	2%	-2%	-18%
Cc1cc(C)nc(/N=C(\N)Nc2ccc(C(C)C)cc2)n1	i	-99*	-2%	?	-5%
COC(=O)c1ccc(C(C(=O)NCc2ccccc2)N(Cc2ccco2)C(=O)c2cnccn2)cc1 (stereo not drawn)	i	-59*	0%	15%	-3%
O=C(NCc1ccccc1Cl)c1nnc(Cc2cccc(F)c2)o1	i	.	.	4%	-9%
COc1ccc(C(NC(C)=O)c2ccc3cccnc3c2O)c(OC)c1 (stereo not drawn)	?	111	1%	1.8µM*	3%
O=C(Nc1cc(C(=O)N2CCN(CCO)CC2)c2c(c1)ncn2C1CCCC1)c1ccccc1	i	.	.	.	.
Cc1ccc(Cl)cc1NC(=S)N(CCN(C)C)C(C)c1ccccn1 (stereo not drawn)	?	-73*	-2%	3%	-21%
NNC(=O)c1sccc1OCc1cccc(C(F)(F)F)c1	i	-3	0%	-14%	-25%
CCCCc1cc(=O)oc2cc(OCC(=O)NCc3ccccn3)ccc12	i	-4	2%	-8%	-12%

Assay outcomes from PubChem.
